# Assay results from PubChem BioAssay (NCI).
# About 83,000 compounds went through this panel and 20% of them were active in at least one assay; those are over-represented in the sample as a whole.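 A percent growth of 40 corresponds to 60% growth inhibition; 0 means no net growth; -100 means all cells died. Active threshold: below 10.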 Unmarked numbers belong to inactive results. Active and inactive are the calls of the source.
# System: 786-0 renal
# Assay: NCI-60 one-dose screen, 48 h (100 = growth as untreated, 0 = no growth, -100 = all killed)
# Settings: 10 µM unless noted
row,Structure (SMILES),growth
1,COc1ccc(S(=O)(=O)N2CCN(c3cc4c(cc3F)c(=O)c(C(=O)O)cn4C3CC3)CC2)c(OC)c1,91.5%
2,CCC(C)NCC(=O)O (centres undefined),103%
3,O=C(O)Cc1ccc2c(c1)Cc1cccnc1O2,98%
4,COc1cc(Cn2c(SCC(=O)Nc3ccc(Cl)cc3)nc3ccccc3c2=O)cc(OC)c1OC,-11% (active)
5,CC(C)(C)OC(=O)N[C@@H](Cc1ccccc1)C(=O)N(Cc1ccccc1)C1(C(=O)NCc2ccccc2)CCN(Cc2ccccc2)CC1,51.7%
6,COC(=O)C(CC(=O)c1ccc(-c2ccccc2)cc1)c1ccccc1 (centres undefined),28.7%
7,C=C1C(=O)O[C@H]2[C@H]1CC/C(Cn1cc(-c3ccccc3C(F)(F)F)nn1)=C\CC[C@@]1(C)O[C@@H]21,-81.2% (active)
8,O=C(O)C(=Cc1c2ccccc2cc2ccccc12)C(=O)O,106%
9,CN(C)c1nc(N)c(N=O)c(N)n1,106%
10,CCCCCCC[C@@H](O)CC(=O)N[C@H](CCCCN)C(=O)N[C@H](Cc1c[nH]c2ccccc12)C(=O)NC(CCCCN)C(=O)N[C@H](CC(C)C)C(=O)N[C@H](Cc1ccccc1)C(=O)N[C@H](CCCCN)C(=O)N[C@H](CCCCN)C(=O)N[C@H](CC(C)C)C(=O)N1CCCC1C(=O)N[C@H](CCCCN)C(=O)N[C@H](Cc1ccccc1)C(=O)N[C@H](CC(C)C)C(=O)N[C@H](Cc1c[nH]cn1)C(=O)N[C@H](CC(C)C)C(=O)N[C@H](C)C(=O)N[C@H](CCCCN)C(=O)N[C@H](CCCCN)C(=O)N[C@H](Cc1ccccc1)C(=O)O (some centres undefined),-34.4% (active)
11,O=S(=O)(NCCCNc1cc(-c2cn(-c3ccccc3)nc2-c2cccc(O)c2)ccn1)c1cccc2ccccc12,-9.71% (active)
12,O=C(NCCCN1CCN(CCCNC(=O)C2CCCCC2)CC1)C1CCCCC1,96.5%
13,CCN(Cc1ccc(CN(CC)C(=O)C(Cl)(Cl)Cl)cc1)C(=O)C(Cl)(Cl)Cl,72.6%
14,CCOC(=O)CC(C#N)(CC(=O)OCC)C(=O)OCC,104%
15,COc1ncc(-c2ccc3ncnc(Nc4cccc(Cl)c4)c3c2)cc1NS(=O)(=O)C1CC1,62.6%
16,Cc1cc(C)c(S(=O)(=O)N2CCN(c3cc4c(cc3F)c(=O)c(C(=O)O)cn4C3CC3)CC2)c(C)c1,75.6%
17,COc1ccc(/C=C/C(=O)OCC(=O)NNC(=O)c2ccccc2)cc1OC,99.8%
18,O=C1c2ccccc2C(=O)c2c1oc1oc3c(c(=O)c21)c(=O)n(-c1ccccc1)c1ccccc31,97.9%
19,O=C(Nc1ccc(Cl)cc1)c1cc(-c2ccc(F)cc2)c2sc(=O)[nH]c2n1,14.5%
20,CC(C)(C)c1ccc(S(=O)(=O)Oc2ccc3c4c(c(=O)oc3c2)CCCCC4)cc1,60.8%

row,Structure (SMILES),growth
1,CCN(CC)CCSc1c2ccc(Cl)cc2nc2ccc(OC)cc12,67.6%
2,Cc1ccc(OCCn2c(C)nn(-c3ccc(Cl)cc3)c2=O)cc1,100%
3,O=C(CN1CCN(c2cc3c(cc2F)c(=O)c(C(=O)O)cn3C2CC2)CC1)Nc1ccc(C(=O)/C=C/c2ccc(Cl)cc2)cc1,88.9%
4,CCC(c1ccc(OC)cc1)C(CC)c1ccc(OCC[N+](C)(C)C)cc1 (centres undefined),88%
5,O=C(C[N+](=O)[O-])c1ccc(Cl)cc1,98.5%
6,O=C(CCC(=O)OC1CCCC1)OC1CCCC1,104%
7,CCOC(=O)c1ccccc1NC(c1ccccc1)c1ccc2cccnc2c1O (centres undefined),1.44% (active)
8,C/C(=C\c1csc(C)n1)[C@@H]1C[C@@H]2O[C@]2(C)CCC[C@H](C)[C@H](O)[C@@H](C)C(=O)C(C)(C)[C@@H](O)CC(=O)N1,-22.5% (active)
9,COc1ccc(C2CC(c3cccs3)=NN2c2ccc(S(=O)(=O)NC(=O)Nc3ccc(C)cc3)cc2)cc1 (centres undefined),104%
10,CCSc1nnc(NC(=O)COc2ccc(Cl)cc2C)s1,94.7%
11,COc1cc(CNC(=O)CSc2nc3ccccc3c(=O)n2Cc2cc(OC)c(OC)c(OC)c2)cc(OC)c1OC,101%
12,COc1ccc(NC(=S)/N=c2\oc3c(OC)cccc3cc2-c2cc3ccccc3[nH]2)cc1,65%
13,COc1ccc(C2=CC(c3ccc(Oc4ccnc5cc(Cl)ccc45)c(OC)c3)c3c(nc(OC)[nH]c3=O)N2)cc1 (centres undefined),80.3%
14,CCN(C(=O)c1cc2ncccc2[nH]1)[C@H]1CCC[C@@H](NCc2cccc(F)c2)C1,110%
15,COc1ccc(/C=C/C(=O)/C=C/c2cc3ccc(Cl)cc3[nH]c2=O)cc1,94.9%
16,CCc1c(C(=O)Nc2ccc3ccccc3c2)[nH]c(C)c1C(C)=O,104%
17,Cc1cnc(NC(=O)C(Cc2ccccc2)NC(=O)c2ccccc2)s1 (centres undefined),96.9%
18,O=C1Nc2ccc(Br)cc2C1=N/C=c1\[nH]c(=O)/c(=C/c2ccc(Cl)cc2)s1,90.6%
19,CC/C(=C(\c1ccc(O)cc1)c1ccc(OCCN(C)CCN(C)C(=O)CCC(=O)c2c(C)[nH]c(/C=C3\N=C(c4ccc[nH]4)C=C3OC)c2C)cc1)c1ccccc1,87.5%
